Hits are enriched below; roughly 1.7% of the tested compounds scored in any of these assays.
GLP-1R inv ag = GLP-1 receptor (human) inverse agonism; P43220; HEK293 GLP-1R CRE-luciferase, luminescence, 24 h; GLP-1R form is constitutively active; Potency, µM (doses to about 38.3 µM), for inactives: at the highest dose activity change, negative = inhibition, usual class: inhibitors; hit rate 1.6% among 410,000; AID 624417; note: % is set by controls: 0 for no effect and ±100 for the full control effect; nearly all actives have a fitted effect of over 55% in size
Target sequence (P43220 whole entry, looked up): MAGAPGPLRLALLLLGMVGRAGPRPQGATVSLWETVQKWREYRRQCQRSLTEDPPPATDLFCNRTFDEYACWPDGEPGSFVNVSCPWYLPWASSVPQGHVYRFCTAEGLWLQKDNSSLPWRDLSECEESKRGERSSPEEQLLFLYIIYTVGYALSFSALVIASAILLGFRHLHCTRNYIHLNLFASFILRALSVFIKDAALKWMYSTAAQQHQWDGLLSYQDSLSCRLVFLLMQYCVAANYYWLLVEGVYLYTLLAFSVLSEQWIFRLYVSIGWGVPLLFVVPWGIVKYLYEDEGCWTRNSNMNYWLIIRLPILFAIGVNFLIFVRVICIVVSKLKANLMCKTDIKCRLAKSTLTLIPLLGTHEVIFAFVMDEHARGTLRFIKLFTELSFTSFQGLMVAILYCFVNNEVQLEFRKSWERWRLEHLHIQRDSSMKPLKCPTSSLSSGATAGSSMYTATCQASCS
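Assay principle: reduced luminescence from a cAMP-responsive reporter in HEK293 cells co-expressing a constitutively active GLP-1R. Conditions: 24 hr compound incubation, 37 deg C, 5% CO2.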
GLP-1R agonist = agonists of human GLP-1 receptor | HEK293 GLP-1R CRE-luciferase, luminescence, 4-6 h; cells express a hypersensitive GLP-1R form | Potency, µM (highest dose often 45.6 µM), inactives show at the highest dose activation, hits mostly activators | AID 624172 | hit rate 0.007% among 380,000 | P43220; note: % of control where 0% means no effect
HEK293 tox = cytotoxicity counter-screen for GLP-1 receptor inverse agonists; hit rate 0.13% among 410,000; Potency, µM (highest dose often 38.3 µM), for inactives: top-dose activity change, negative = inhibition, hits mostly inhibitors; HEK293 cAMP-luciferase reporter cells, luminescence, 24 h;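 note: loss of luciferase light is scored as toxicity; % is set by controls: 0 for no effect and ±100 for the full control effect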
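To flag toxic compounds, the library was rerun on cells for 24 hr at 37 deg C and 5% CO2. Viability-linked luminescence was captured 12 min after adding luciferase detection reagent.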
An asterisk follows results filed as active; ! = a repeat was not active. Calls come from the whole dose curve; as a rule, active = well fitted curve in the direction sought with a large enough effect; inconclusive = small, poorly fitted or top-dose-only effect, or another doubt; inactive = no such curve, though single readings can be large; an effect the other way counts as inactive or inconclusive. Potency is the fitted concentration of half-maximal effect.

`COc1cc(C(=O)NCCSc2c(C)[nH]c3ccccc23)cc(OC)c1OC` gave GLP-1R inv ag 11% and HEK293 tox -11%.
For COC(=O)[C@]1(C)CCC[C@@]2(C)C3CC[C@]4(OC(C)=O)C[C@@]3(CCC21)CC4=O (stereo not given in full) the results were GLP-1R inv ag -18%, GLP-1R agonist 18% and HEK293 tox 18%.
Screening CC1CCCC(C)N1C(=O)CSc1nnc(C2CCCCC2)o1 (stereo not given) returned GLP-1R inv ag 3.2µM*, GLP-1R agonist 0% and HEK293 tox 1%.
`COc1ccc(-c2csc(NC(=O)C3CCN(c4ncnc5sc(C)c(C)c45)CC3)n2)cc1OC` gave GLP-1R inv ag 7.1µM*, GLP-1R agonist 10% and HEK293 tox inconclusive.
COc1ccc(OC)c(NC(=S)NCCC(c2ccccc2)c2ccccc2)c1 was read as GLP-1R inv ag 8.9µM*, GLP-1R agonist 2% and HEK293 tox -20%.
Cc1ccc(NC(=O)CSc2ccccc2)cc1S(=O)(=O)N1CCOCC1 was read as GLP-1R inv ag -12%, GLP-1R agonist 4% and HEK293 tox 5%.
`C=CCOc1ccc(CNc2ccc(NC(=O)CCC)cc2)cc1OCC` gave GLP-1R inv ag inconclusive, GLP-1R agonist 5% and HEK293 tox 0%.
`Cc1c(NC(=O)Nc2ccc(Cl)c(C(F)(F)F)c2)c(=O)n(-c2ccccc2)n1C` gave GLP-1R inv ag -11% and HEK293 tox -10%.
For Cc1ccc(NC(=O)CCN2C(=O)C3CCCCC3C2=O)cc1[N+](=O)[O-] (stereo not given) the results were GLP-1R inv ag 7%, GLP-1R agonist 7% and HEK293 tox -7%.
Fc1ccc(-c2nnc(-c3ccc4ccccc4c3)o2)cc1 was read as GLP-1R inv ag inconclusive, GLP-1R agonist 0% and HEK293 tox 15%.
For O=C(CN1C(=O)C(c2ccc(F)cc2)=NC12CCCC2)Nc1ccc(F)cc1 the results were GLP-1R inv ag inconclusive, GLP-1R agonist -2% and HEK293 tox -7%.
CCOC(=O)N1N=C(c2ccc(OC)cc2)CC1(O)C(F)(F)F (stereo not given) was read as GLP-1R inv ag inconclusive, GLP-1R agonist 18% and HEK293 tox 6%.
Screening COc1cc(/C=N/NS(=O)(=O)c2ccc(C)cc2)ccc1OCc1ccc(C(=O)O)cc1 returned GLP-1R inv ag 2.8µM*, GLP-1R agonist -8% and HEK293 tox -10%.
For CC(C)C[C@H]1CNC(=S)N1CC1CCN(CCC23CC4CC(CC(C4)C2)C3)CC1 the results were GLP-1R inv ag 10µM*, GLP-1R agonist 0% and HEK293 tox -2%.
`Cc1onc(-c2ccccc2Cl)c1C(=O)O/N=C(\N)c1cccc([N+](=O)[O-])c1` gave GLP-1R inv ag inconclusive, GLP-1R agonist 24% and HEK293 tox -18%.
Screening Cc1nn(CC(C)C)c(Cl)c1C(=O)N(c1ccc(Cl)cc1F)S(C)(=O)=O returned GLP-1R inv ag 8.9µM*, GLP-1R agonist -3% and HEK293 tox -12%.
Screening Cc1cc(C)cc(NC(=O)C(OC(=O)c2cccs2)c2ccccc2)c1 (stereo not given) returned GLP-1R inv ag 10µM*, GLP-1R agonist 8% and HEK293 tox 3%.
O=C(c1cccs1)N(Cc1cccnc1)c1nc2ccc(F)cc2s1 was read as GLP-1R inv ag 4% and HEK293 tox -7%.
Screening CNc1ccccc1C(C)(C)c1cc(-c2cc(C)cc(C)c2)no1 returned GLP-1R inv ag inconclusive, GLP-1R agonist 0% and HEK293 tox 12%.
`COc1ccccc1N1CCN(C(=O)c2ccc3[nH]c4c(c3c2)CCCC4)CC1` gave GLP-1R inv ag 10µM*, GLP-1R agonist 1% and HEK293 tox 4%.
Screening CC(C)C[C@H](NC(=O)OC(C)(C)C)c1nnc(SCc2ccccc2)o1 returned GLP-1R inv ag 8.9µM*, GLP-1R agonist 0% and HEK293 tox 2%.
`CCc1ccc2nc(NC(=O)C3CSC4(C)CCC(=O)N34)sc2c1` (stereo not given) gave GLP-1R inv ag 5.6µM*, GLP-1R agonist 12% and HEK293 tox -17%.
For CCN(C(=O)CSc1nc2ccccc2nc1Cc1ccc(F)cc1)c1cccc(C)c1 the results were GLP-1R inv ag 14% and HEK293 tox 0%.
For C/C(=N\NC(=O)c1ccc(COc2ccccc2)cc1)c1ccncc1 the results were GLP-1R inv ag -18%, GLP-1R agonist 8% and HEK293 tox -18%.
Cc1ccccc1C(=O)N1CCC(C(=O)Nc2nccs2)CC1 was read as GLP-1R inv ag -10%, GLP-1R agonist 3% and HEK293 tox -16%.
Screening COc1ccc(-c2noc(CSc3nnc(C)n3-c3ccc(C)c(C)c3)n2)c(OC)c1 returned GLP-1R inv ag 4% and HEK293 tox 1%.
O=C(O)CSc1nnc(COc2ccccc2)n1-c1ccccc1 was read as GLP-1R inv ag 7%, GLP-1R agonist -4% and HEK293 tox -21%.
`CN1CCN(S(=O)(=O)c2ccc(N3CCN(C(c4ccccc4)c4ccccc4)CC3)nc2)CC1` gave GLP-1R inv ag 10%, GLP-1R agonist 5% and HEK293 tox -5%.
For COc1ccccc1CNCc1cc(Br)ccc1OC the results were GLP-1R inv ag 6.3µM*, GLP-1R agonist 2% and HEK293 tox -20%.
Screening Cc1ccc(OCC(=O)OCC(=O)NC2CCCCCC2)cc1C returned GLP-1R inv ag 1%, GLP-1R agonist 8% and HEK293 tox 1%.
CCCn1nc(C(=O)Nc2nc(-c3ccccn3)cs2)c2ccccc2c1=O was read as GLP-1R inv ag inconclusive, GLP-1R agonist -5% and HEK293 tox 5µM*.
COc1ccc(NC(=O)NCCCCc2ccccc2)cc1 was read as GLP-1R inv ag 6.3µM*, GLP-1R agonist 1% and HEK293 tox 1%.
Screening CCc1ccccc1NC(=O)Cn1nnc(-c2nc(-c3ccc(C)cc3)no2)c1N returned GLP-1R inv ag 8% and HEK293 tox 6%.
Screening Cc1cc(S(=O)(=O)Nc2noc3ccccc23)ccc1F returned GLP-1R inv ag 1%, GLP-1R agonist 2% and HEK293 tox 0%.
Cc1cc(OCC(O)CN2CCc3ccccc3C2)ccc1Cl (stereo not given) was read as GLP-1R inv ag 7.1µM*, GLP-1R agonist -6% and HEK293 tox -31%.
CCC/C(=C1/c2ccccc2C(=O)N1c1ccccc1)c1ccc(O[C@@H]2CCCCO2)cc1 was read as GLP-1R inv ag 13µM*, GLP-1R agonist -6% and HEK293 tox 2%.
Screening CCOc1ccc(NC(=O)CSc2nc3c(oc4ccccc43)c(=O)n2-c2cc(C)cc(C)c2)cc1 returned GLP-1R inv ag 0% and HEK293 tox 7%.

Bioassay records as filed in PubChem.
